Structures can show the parent of a compound that is named as a salt. ± gives the standard deviation of the averaged measurements. The full ranking holds about 2,000 compounds; the median of “relative cell viability vs DMSO, compound + 0.2 uM CuET” is about 1, and the lowest 2% start at about 0.25. For the sample, the lowest values were picked, then their nearest neighbours and some compounds at random.

Among the data in the supplement of paper PMC10670038 are relative cell viability values, retold here.

The test system of the experiment is TE10. Put plainly: relative cell viability vs DMSO, compound + 0.2 uM CuET (fraction); TE10 is an esophageal squamous carcinoma line; higher = less cytotoxic. The following applies: 2 µM; co-treatment: CuET (bis(diethyldithiocarbamate)copper) 0.2 uM; 48 h. Here is the method: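 TE10 ESCC cells (1,000/well, 384-well plates) were treated with Selleck bioactive library compounds at 2 uM combined with 0.2 uM CuET (copper diethyldithiocarbamate) for 48 h. Viability was read by CellTiter-Glo and expressed relative to DMSO wells. Two technical replicates (A, B).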
Regarding `c1cc(-c2cnn3cc(-c4ccc(N5CCNCC5)cc4)cnc23)c2cccnc2c1`, the relative cell viability came to 0.182 ± 0.0055.
The result for `Cc1c(C(=O)Nc2ccc(N3C[C@@H](C)O[C@@H](C)C3)nc2)cccc1-c1ccc(OC(F)(F)F)cc1` [LDE225 (NVP-LDE225,Erismodegib)] reads 0.714 ± 0.081.
As for `CNc1ncnc2c1ncn2[C@@H]1O[C@H](CO)[C@@H](O)[C@H]1O` [N6-methyladenosine (m6A)], the relative cell viability came out at 1.06 ± 0.23.
The value for `COc1nc(N)nc2c1ncn2[C@@H]1O[C@H](CO)[C@@H](O)[C@@H]1O` [Nelarabine] was 1.21 ± 0.043.
The value for `COc1ccc(C[C@H](N)C(=O)N[C@H]2[C@@H](O)[C@H](n3cnc4c(N(C)C)ncnc43)O[C@@H]2CO)cc1` [Puromycin 2HCl] was 0.249 ± 0.0061.
In the case of `Nc1nonc1C(=Nc1ccc(F)c(Cl)c1)NO`, the relative cell viability stood at 1.15 ± 0.14.
With `O=C(Nc1cc2cc[nH]c2cn1)c1ccccc1`, the relative cell viability stood at 0.3986 ± 0.0004.
In the case of `CS(=O)(=O)N1CCN(Cc2cc3nc(-c4cccc5[nH]ncc45)nc(N4CCOCC4)c3s2)CC1`, the relative cell viability worked out at 0.68 ± 0.0074.
With `COc1ccc(-c2nc(N3CCOCC3)c3sc(CN(C)c4ncc(C(=O)NO)cn4)cc3n2)cn1`, the relative cell viability was 0.1569 ± 0.00068.
Regarding `Cc1c(CN2CCN(C(=O)[C@H](C)O)CC2)sc2c(N3CCOCC3)nc(-c3cnc(N)nc3)nc12`, the relative cell viability turned out to be 0.495 ± 0.091.
Regarding `NCCCC[C@@H]1NC(=O)[C@@H](Cc2ccc(O)cc2)NC(=O)[C@H](CC(=O)O)NC(=O)CNC(=O)[C@H](CCCN=C(N)N)NC1=O` [Cyclo(RGDyK)], the relative cell viability was 1.19 ± 0.27.
As to `O=C(O)c1ccc(N2C(=O)C(=Cc3ccc(-c4ccc([N+](=O)[O-])cc4)o3)C=C2c2ccccc2)cc1`, the relative cell viability is 1.1 ± 0.22.
Take `Cc1cc(Cl)ccc1OCCCC(=O)NO` [Droxinostat]: the relative cell viability came out at 0.997 ± 0.063.
With `O=C(CCCCCCC(=O)Nc1ccccc1)NO` [Vorinostat (SAHA, MK0683)], the relative cell viability stood at 0.473 ± 0.055.
The result for `Cc1cc(C)cc(C(=O)NOCCCCCC(=O)NO)c1` reads 0.23 ± 0.02.
`C[C@H](O)[C@H](O)[C@@H](O)[C@@H](O)C=O` [L-(+)-Rhamnose Monohydrate]: the relative cell viability stood at 1.15 ± 0.046.
With `CC(NC(=O)Cc1cc(F)cc(F)c1)C(=O)NC(C(=O)OC(C)(C)C)c1ccccc1` (stereo not given), the relative cell viability worked out at 1.23 ± 0.04.
The result for `CN(CCOc1ccc(CC2SC(=O)NC2=O)cc1)c1ccccn1` (stereo not given) [Rosiglitazone maleate] reads 1.12 ± 0.081; that for `CN(CCOc1ccc(CC2SC(=O)NC2=O)cc1)c1ccccn1` (stereo not given) [Rosiglitazone], 1.04 ± 0.052; that for `CN(CCOc1ccc(CC2SC(=O)NC2=O)cc1)c1ccccn1` (stereo not given) [Rosiglitazone HCl], 1.06 ± 0.062.
For the molecule `COC(=O)C1=C(C#N)NC(C)=C(C(=O)OC(C)C)C1c1cccc([N+](=O)[O-])c1` (stereo not given) [Nilvadipine], the relative cell viability was found to be 1.11 ± 0.1.
As to `O=C(Nc1cccc2cccnc12)c1ccc(N2C(=O)C3C4C=CC(C4)C3C2=O)cc1` (stereo not drawn) [IWR-1-endo], the relative cell viability was 0.994 ± 0.1.
For `Cc1ccc(S(=O)(=O)c2ccc([N+](=O)[O-])o2)cc1`, the relative cell viability amounted to 0.175 ± 0.0036.
Consider `NC(=O)N/N=C/c1ccc([N+](=O)[O-])o1` [Nitrofural], for which the relative cell viability was 1.3 ± 0.033.
With `Nc1ccc(S(=O)(=O)Nc2ncccn2)cc1` [Sulfadiazine], the relative cell viability turned out to be 1.03 ± 0.045.
The result for `CNS(=O)(=O)CCc1ccc2[nH]cc(C3CCN(C)CC3)c2c1` [Naratriptan] reads 1.2 ± 0.1.
The result for `CCN(CCO)CCCOc1ccc2c(Nc3cc(CC(=O)Nc4cccc(F)c4)[nH]n3)ncnc2c1` [Barasertib (AZD1152-HQPA)] reads 1.25 ± 0.26.
Turning to `CC(NC(=O)C(Cc1ccccc1)NC(=O)OCc1ccccc1)C(=O)CF` (stereo not given), the relative cell viability turned out to be 1.14 ± 0.028.
Turning to `CCCC[C@@H](C=O)NC(=O)[C@H](CC(C)C)NC(=O)OCc1ccccc1` [Calpeptin], the relative cell viability was 1.12 ± 0.036.
In the case of `CC(C)C[C@@H](C=O)NC(=O)[C@H](CC(C)C)NC(=O)[C@H](CC(C)C)NC(=O)OCc1ccccc1`, the relative cell viability stood at 0.223 ± 0.006.
With `C[C@]12CCC(=O)C=C1[C@@H]1C[C@@H]1[C@H]1[C@@H]3[C@@H]4C[C@@H]4[C@@]4(CCC(=O)O4)[C@@]3(C)CC[C@@H]12` [Drospirenone], the relative cell viability amounted to 0.77 ± 0.4.
For `COc1ccc(C[C@H](NC(=O)[C@H](C)NC(=O)CN2CCOCC2)C(=O)N[C@@H](Cc2ccccc2)C(=O)[C@@]2(C)CO2)cc1`, the relative cell viability is 0.198 ± 0.0095.
With `CC(C)CC(CC(=O)NO)C(=O)N[C@@H](Cc1ccc2ccccc2c1)C(=O)N[C@@H](C)C(=O)NCCN` (stereo not given in full), the relative cell viability was determined as 1.19 ± 0.051.
The value for `COC(=O)[C@H](Cc1ccccc1)NC(=O)[C@@H](N)CC(=O)O` [Aspartame] was 1.09 ± 0.034; that for `CC(C)C[C@H](NC(=O)[C@H](CCc1ccccc1)NC(=O)CN1CCOCC1)C(=O)N[C@@H](Cc1ccccc1)C(=O)N[C@@H](CC(C)C)C(=O)[C@@]1(C)CO1` [Carfilzomib (PR-171)] was 0.198 ± 0.019.
With `O=C(Cc1ccc(-c2ccc(OCCN3CCOCC3)cc2)cn1)NCc1ccccc1`, the relative cell viability turned out to be 0.827 ± 0.037.
With `CC(C)c1nc(CN(C)C(=O)N[C@@H](CCN2CCOCC2)C(=O)N[C@H](CC[C@H](Cc2ccccc2)NC(=O)OCc2cncs2)Cc2ccccc2)cs1` [Cobicistat (GS-9350)], the relative cell viability stood at 0.957 ± 0.025.
For the molecule `CC(C)C[C@H](NC(=O)[C@H](Cc1ccccc1)NC(=O)c1cnccn1)B(O)O` [Bortezomib (PS-341)], the relative cell viability came out at 0.348 ± 0.058.
The result for `COC[C@H](NC(=O)c1cnc(C)s1)C(=O)N[C@@H](COC)C(=O)N[C@@H](Cc1ccccc1)C(=O)[C@@]1(C)CO1` [Oprozomib (ONX 0912)] reads 0.182 ± 0.0023; that for `CC(=O)NC(Cc1ccc(O)cc1)C(=O)NC(CCCN=C(N)N)C(=O)NC(Cc1ccccc1)C(N)=O` (stereo not given), 0.977 ± 0.19.
